Records with an inconclusive call do not appear. Active and inactive are the calls of the source. The calls were made as follows, unless noted: active = hit-call score of the fitted dose curve at least 0.9, where 1 is the maximum; inactive = score below 0.9.
What was measured:
[1] = read-out: Phosphatase and tensin (PTEN), PTEN (gene 5728); experiment: LTEA_HepaRG_PTEN: Life Technologies and Expression Analysis (LTEA) Assay for Phosphatase and tensin (PTEN) using HepaRG (AID 2283523); details: mRNA level, 48 h; actives raise or lower the signal
How it was run: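 Expression of PTEN is quantified in the human liver line HepaRG following two days of dosing (top concentration 100 uM, half-log dilutions, 0.5% DMSO). Values derive from bidirectional curve fitting relative to DMSO controls.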

[2] = read-out: solute carrier (SLC22A1), SLC22A1 (gene 6580); experiment: LTEA_HepaRG_SLC22A1: Life Technologies and Expression Analysis (LTEA) Assay for solute carrier (SLC22A1) using HepaRG (AID 2283524); details: mRNA level, 48 h; actives raise or lower the signal
How it was run: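 Transcript induction or suppression of SLC22A1 in human HepaRG cultures is scored after 48 h chemical treatment, with DMSO (0.5%) as baseline for bidirectional fitting. Concentrations span eight half-log points topping at 100 uM.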

[3] = read-out: Pyruvate Dehydrogenase Kinase 4 (PDK4), PDK4 (gene 5166); experiment: LTEA_HepaRG_PDK4: Life Technologies and Expression Analysis (LTEA) Assay for Pyruvate Dehydrogenase Kinase 4 (PDK4) using HepaRG (AID 2283525); details: mRNA level, 48 h; actives raise or lower the signal
How it was run: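 Eight-point, half-log concentration series (max 100 uM, 0.5% DMSO) applied to differentiated HepaRG cells for 48 h in duplicate. Endpoint: PDK4 mRNA induction or repression by qRT-PCR against DMSO baseline.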

[4] = read-out: NAD(P)H dehydrogenase [quinone] 1 (NQO1), NQO1 (gene 1728); experiment: LTEA_HepaRG_NQO1: Life Technologies and Expression Analysis (LTEA) Assay for NAD(P)H dehydrogenase [quinone] 1 (NQO1) using HepaRG (AID 2283526); details: mRNA level, 48 h; actives raise or lower the signal
How it was run: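 In this assay, gene expression is read by qRT-PCR after 48 h exposure of HepaRG cells to eight concentrations (max 100 uM, half-log) in 0.5% DMSO. Each chemical runs in duplicate, and activity is scored relative to vehicle.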

[5] = read-out: Nuclear factor erythroid 2-related factor 2 (Homo sapiens) (UniProt Q16236); experiment: LTEA_HepaRG_NFE2L2: Life Technologies and Expression Analysis (LTEA) Assay for Nuclear factor erythroid 2-related factor 2 (NFE2L2) Transcription Factor using HepaRG (AID 2283527); details: mRNA level, 48 h; actives raise or lower the signal
How it was run: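 Human liver HepaRG line treated in duplicate for 48 h with an eight-point series topping at 100 uM. Gene expression of NFE2L2 by qRT-PCR, bidirectionally fitted against the vehicle control.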

[6] = read-out: succinate dehydrogenase complex iron sulfur subunit B (SDHB), SDHB (gene 6390); experiment: LTEA_HepaRG_SDHB: Life Technologies and Expression Analysis (LTEA) Assay for succinate dehydrogenase complex iron sulfur subunit B (SDHB) using HepaRG (AID 2283528); details: mRNA level, 48 h; actives raise or lower the signal
How it was run: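 HepaRG, 48 h exposure, 8-pt half-log series from 100 uM in 0.5% DMSO, duplicates. Readout: SDHB mRNA by Fluidigm qRT-PCR vs housekeeping genes; bidirectional fit relative to DMSO.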

[7] = read-out: Signal transducer and activator of transcription 3 (Homo sapiens) (UniProt P40763); experiment: LTEA_HepaRG_STAT3: Life Technologies and Expression Analysis (LTEA) Assay for Signal transducer and activator of transcription (STAT3) using HepaRG (AID 2283529); details: mRNA level, 48 h; actives raise or lower the signal
How it was run: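 In this transcriptional endpoint, HepaRG cultures receive test chemicals at up to 100 uM for 48 h, tested in duplicate. STAT3 mRNA is normalized to ACTB, GAPDH and POLR2A.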

[8] = read-out: solute carrier (SLCO1B1), SLCO1B1 (gene 10599); experiment: LTEA_HepaRG_SLCO1B1: Life Technologies and Expression Analysis (LTEA) Assay for solute carrier (SLCO1B1) using HepaRG (AID 2283530); details: mRNA level, 48 h; actives raise or lower the signal
How it was run: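 Differentiated human HepaRG cells, plated 48 h, switched to serum-free induction medium and exposed in duplicate for 48 h to 8 half-log concentrations (top 100 uM) in 0.5% DMSO. SLCO1B1 mRNA by TaqMan qRT-PCR, normalized to ACTB/GAPDH/POLR2A.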

[9] = read-out: sulfotransferase 2A1 (SULT2A1), SULT2A1 (gene 6822); experiment: LTEA_HepaRG_SULT2A1: Life Technologies and Expression Analysis (LTEA) Assay for sulfotransferase 2A1 (SULT2A1) using HepaRG (AID 2283531); details: mRNA level, 48 h; actives raise or lower the signal
How it was run: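 Differentiated human HepaRG cells in serum-free induction medium were exposed for 48 h to eight half-log concentrations (top 100 uM, 0.5% DMSO). SULT2A1 mRNA was measured by qRT-PCR, normalized to ACTB, GAPDH and POLR2A, and fitted bidirectionally against DMSO.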

[10] = read-out: Transforming Growth Factor (TGFA), TGFA (gene 7039); experiment: LTEA_HepaRG_TGFA: Life Technologies and Expression Analysis (LTEA) Assay for Transforming Growth Factor (TGFA) using HepaRG (AID 2283532); details: mRNA level, 48 h; actives raise or lower the signal
How it was run: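 Gene expression of TGFA was quantified by qRT-PCR after human HepaRG cells were treated for 48 h with test chemicals (eight concentrations, highest 100 uM, 0.5% DMSO). Activity in either direction was fitted relative to DMSO.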

[11] = read-out: Transforming Growth Factor (TGFB1), TGFB1 (gene 7040); experiment: LTEA_HepaRG_TGFB1: Life Technologies and Expression Analysis (LTEA) Assay for Transforming Growth Factor (TGFB1) Transporter using HepaRG (AID 2283533); details: mRNA level, 48 h; actives raise or lower the signal
How it was run: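 Differentiated human HepaRG cells in serum-free induction medium were exposed in duplicate for 48 h to eight concentrations (top 100 uM, half-log steps, 0.5% DMSO). TGFB1 mRNA was quantified by qRT-PCR, normalized to ACTB, GAPDH, POLR2A, and fitted bidirectionally against DMSO.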

TIMP1, TIMP1 (gene 7076) = experiment: LTEA_HepaRG_TIMP1: Life Technologies and Expression Analysis (LTEA) Assay for TIMP1 using HepaRG (AID 2283534); details: mRNA level, 48 h; actives raise or lower the signal;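 also: TaqMan qRT-PCR signal normalized to ACTB GAPDH and POLR2A housekeeping genes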
How it was run: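 Differentiated human HepaRG cells in serum-free induction medium were exposed 48 h to chemicals (8 half-log concentrations, top 100 uM, 0.5% DMSO). TIMP1 mRNA was quantified by TaqMan qRT-PCR, normalized to ACTB/GAPDH/POLR2A; bidirectional fit versus DMSO.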

[12] = read-out: Tumor necrosis factor receptor 1 (TNFRSF1A), TNFRSF1A (gene 7132); experiment: LTEA_HepaRG_TNFRSF1A: Life Technologies and Expression Analysis (LTEA) Assay for Tumor necrosis factor receptor 1 (TNFRSF1A) using HepaRG (AID 2283535); details: mRNA level, 48 h; actives raise or lower the signal
How it was run: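 Differentiated human HepaRG cells were exposed in duplicate for 48 h in serum-free induction medium to eight concentrations (top 100 uM, half-log steps, 0.5% DMSO). TNFRSF1A mRNA was quantified by qRT-PCR, normalized to ACTB, GAPDH and POLR2A, then fitted bidirectionally against DMSO.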

[13] = read-out: Thyroid Hormone Responsive (THRSP), THRSP (gene 7069); experiment: LTEA_HepaRG_THRSP: Life Technologies and Expression Analysis (LTEA) Assay for Thyroid Hormone Responsive (THRSP) using HepaRG (AID 2283536); details: mRNA level, 48 h; actives raise or lower the signal
How it was run: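 Cell model: human HepaRG, approx. 100,000 cells/well, 0.5% DMSO vehicle. Exposure lasts 48 h; phenobarbital 1 mM serves as induction positive control. Gene expression is measured by qRT-PCR against three endogenous control genes.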

[14] = read-out: UDP glucuronosyltransferase (UGT1A1), UGT1A1 (gene 54658); experiment: LTEA_HepaRG_UGT1A1: Life Technologies and Expression Analysis (LTEA) Assay for UDP glucuronosyltransferase (UGT1A1) using HepaRG (AID 2283538); details: mRNA level, 48 h; actives raise or lower the signal
How it was run: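 mRNA induction or loss of UGT1A1, by TaqMan qRT-PCR, in duplicate HepaRG wells after 48 h exposure to half-log dilutions topping at 100 uM; DMSO (0.5%) served as baseline.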

[15] = read-out: UDP glucuronosyltransferase (UGT1A6), UGT1A6 (gene 54578); experiment: LTEA_HepaRG_UGT1A6: Life Technologies and Expression Analysis (LTEA) Assay for UDP glucuronosyltransferase (UGT1A6) using HepaRG (AID 2283539); details: mRNA level, 48 h; actives raise or lower the signal
How it was run: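 Human HepaRG cells were dosed for 48 h in serum-free induction medium with 0.5% DMSO vehicle, eight-point half-log series from 100 uM, in duplicate. UGT1A6 mRNA was measured by qRT-PCR, normalized to ACTB, GAPDH, POLR2A, and fitted bidirectionally against DMSO.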

[16] = read-out: X-box binding protein 1 (XBP1), XBP1 (gene 7494); experiment: LTEA_HepaRG_XBP1: Life Technologies and Expression Analysis (LTEA) Assay for X-box binding protein 1 (XBP1) using HepaRG (AID 2283540); details: mRNA level, 48 h; actives raise or lower the signal
How it was run: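 Differentiated human HepaRG cells in serum-free induction medium were exposed in duplicate for 48 h to eight half-log concentrations up to 100 uM in 0.5% DMSO. XBP1 mRNA was quantified by qRT-PCR, normalised to ACTB, GAPDH and POLR2A, with bidirectional fitting against DMSO.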

[17] = LTEA_HepaRG_LDH_cytotoxicity: Cytotoxicity Assessment in the Life Technologies and Expression Analysis (LTEA) Assay (AID 2283563; active = hit-call score of the fitted dose curve at least 0.9, where 1 is the maximum)
How it was run: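 Differentiated human HepaRG cells, plated 48 h beforehand, were switched to serum-free induction medium and exposed for 48 h to eight half-log concentrations (top 100 uM) in 0.5% DMSO. LDH was measured in spent medium; activity was fitted relative to DMSO vehicle.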

[18] = read-out: Cellular tumor antigen p53 (Homo sapiens) (UniProt P04637); experiment: LTEA_HepaRG_TP53: Life Technologies and Expression Analysis (LTEA) Assay for Tumor Protein P53 (TP53) using HepaRG (AID 2283537); details: mRNA level, 48 h; actives raise or lower the signal
How it was run: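 HepaRG, 48 h exposure, top 100 uM, half-log 8-point, 0.5% DMSO vehicle, duplicates. Read: TP53 mRNA by TaqMan qRT-PCR, normalised to ACTB/GAPDH/POLR2A; bidirectional fit vs DMSO.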

[19] = ATG_XTT_Cytotoxicity: Cytotoxicity Assessment in the Attagene TRANS-FACTORIAL HepG2 Assay (AID 2283584; active = hit-call score of the fitted dose curve at least 0.9, where 1 is the maximum)
How it was run: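 HepG2 human liver cells, transiently transfected with multiple GAL4-UAS reporter units, were dosed and read at 24 h by XTT as cell number. Loss of signal was fitted relative to DMSO negative control baseline.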

Measured: AC50

Signal transducer and activator of transcription 3 (Homo sapiens), sequence (P40763 whole entry, looked up): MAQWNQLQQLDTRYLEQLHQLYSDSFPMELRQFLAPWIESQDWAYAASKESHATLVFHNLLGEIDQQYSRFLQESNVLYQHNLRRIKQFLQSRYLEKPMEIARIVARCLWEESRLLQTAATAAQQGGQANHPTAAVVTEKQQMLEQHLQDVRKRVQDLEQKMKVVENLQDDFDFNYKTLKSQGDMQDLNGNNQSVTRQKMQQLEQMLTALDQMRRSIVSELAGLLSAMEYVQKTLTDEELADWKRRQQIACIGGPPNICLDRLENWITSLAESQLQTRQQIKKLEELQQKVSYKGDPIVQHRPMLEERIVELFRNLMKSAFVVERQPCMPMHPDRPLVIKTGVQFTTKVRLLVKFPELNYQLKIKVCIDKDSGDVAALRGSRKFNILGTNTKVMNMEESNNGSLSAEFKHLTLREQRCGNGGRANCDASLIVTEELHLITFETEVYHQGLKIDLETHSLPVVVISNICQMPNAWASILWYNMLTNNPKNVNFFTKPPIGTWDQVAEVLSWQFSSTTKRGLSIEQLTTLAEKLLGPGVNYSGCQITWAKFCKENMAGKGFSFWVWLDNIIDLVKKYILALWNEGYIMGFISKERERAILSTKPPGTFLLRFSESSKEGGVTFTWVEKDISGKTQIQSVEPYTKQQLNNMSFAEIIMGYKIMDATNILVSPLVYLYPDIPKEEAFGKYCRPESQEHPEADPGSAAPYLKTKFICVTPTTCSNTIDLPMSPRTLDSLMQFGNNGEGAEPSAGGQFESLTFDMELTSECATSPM
Nuclear factor erythroid 2-related factor 2 (Homo sapiens), sequence (Q16236 whole entry, looked up): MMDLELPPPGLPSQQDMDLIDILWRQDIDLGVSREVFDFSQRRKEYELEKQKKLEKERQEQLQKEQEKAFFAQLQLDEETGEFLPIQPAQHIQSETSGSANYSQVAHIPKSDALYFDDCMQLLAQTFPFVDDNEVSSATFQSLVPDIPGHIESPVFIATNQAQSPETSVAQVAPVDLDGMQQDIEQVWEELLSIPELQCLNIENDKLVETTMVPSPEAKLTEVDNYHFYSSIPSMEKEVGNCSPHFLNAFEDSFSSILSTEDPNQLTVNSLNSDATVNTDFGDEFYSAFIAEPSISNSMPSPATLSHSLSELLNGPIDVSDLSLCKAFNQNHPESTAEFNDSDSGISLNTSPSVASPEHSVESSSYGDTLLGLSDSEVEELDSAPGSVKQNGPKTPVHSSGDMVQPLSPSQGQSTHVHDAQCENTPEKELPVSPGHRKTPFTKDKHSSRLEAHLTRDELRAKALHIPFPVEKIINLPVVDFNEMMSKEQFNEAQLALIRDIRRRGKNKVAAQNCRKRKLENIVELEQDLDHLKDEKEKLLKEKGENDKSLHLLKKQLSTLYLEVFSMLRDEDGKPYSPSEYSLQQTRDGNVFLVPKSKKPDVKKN
Cellular tumor antigen p53 (Homo sapiens), sequence (P04637 whole entry, looked up): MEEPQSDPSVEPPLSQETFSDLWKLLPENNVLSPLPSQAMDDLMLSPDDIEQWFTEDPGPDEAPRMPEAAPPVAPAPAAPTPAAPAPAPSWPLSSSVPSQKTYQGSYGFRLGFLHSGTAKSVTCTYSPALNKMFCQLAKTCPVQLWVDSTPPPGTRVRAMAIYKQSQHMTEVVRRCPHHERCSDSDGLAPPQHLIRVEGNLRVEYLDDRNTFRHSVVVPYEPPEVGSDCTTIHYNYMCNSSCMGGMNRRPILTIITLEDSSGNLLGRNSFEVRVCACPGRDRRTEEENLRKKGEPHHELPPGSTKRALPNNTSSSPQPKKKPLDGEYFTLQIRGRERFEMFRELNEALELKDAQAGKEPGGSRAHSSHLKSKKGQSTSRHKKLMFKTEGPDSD

COCCOCCO
inactive: [1] | [2] | [3] | [4] | [5] | [6] | [7] | [8] | [9] | [10] | [11] | TIMP1, TIMP1 (gene 7076) | [12] | [13] | [15] | [16] | [17]
active: [14] 1.57 µM

c1cc2c3c(cccc3c1)CC2
inactive: [1] | [2] | [3] | [4] | [5] | [6] | [7] | [8] | [9] | [10] | [11] | TIMP1, TIMP1 (gene 7076) | [12] | [13] | [18] | [14] | [15] | [16] | [17]

Nc1ccc2ccccc2c1
active: [5] 29.8 µM | [13] 9.29 µM | [14] 18.8 µM
inactive: [1] | [2] | [3] | [4] | [6] | [7] | [8] | [9] | [10] | [11] | TIMP1, TIMP1 (gene 7076) | [12] | [18] | [15] | [16] | [17] | [19]

c1ccc2c(c1)Nc1ccccc1S2
active: [13] 32.5 µM | [14] 50 µM
inactive: [1] | [2] | [3] | [4] | [5] | [6] | [7] | [8] | [9] | [10] | [11] | TIMP1, TIMP1 (gene 7076) | [12] | [18] | [15] | [16] | [17] | [19]

OCC1CO1 (configuration not stated)
inactive: [1] | [2] | [3] | [4] | [5] | [6] | [7] | [8] | [9] | [10] | [11] | TIMP1, TIMP1 (gene 7076) | [12] | [13] | [18] | [14] | [15] | [16] | [17] | [19]

O=C(O)C1C(C(=O)O)C2(Cl)C(Cl)=C(Cl)C1(Cl)C2(Cl)Cl (configuration not stated)
inactive: [1] | [2] | [3] | [4] | [5] | [6] | [7] | [8] | [9] | [10] | [11] | TIMP1, TIMP1 (gene 7076) | [12] | [13] | [18] | [14] | [15] | [16] | [17] | [19]
